ELG1 DNA repair: ELG1-dependent DNA repair inhibition. HEK293T ELG1-luciferase reporter, luminescence, 16 h; DNA damage induced by 5-fluorouridine. AID 504467. Potency, µM (top dose mostly 46.1 µM), hits mostly inhibitors. 330,000 tested, 2.3% active; note: nearly all actives have a fitted effect of over 55% in size
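Overnight (16 hr) co-exposure of 2,000 cells/well to 5-fluorouridine and compound at 37 °C preceded detection. Luciferase was quantified via ONE-Glo luminescence; loss of signal denotes inhibition.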
ELG1 genotox: inducers of genotoxicity in HEK293T ELG1-luciferase cells | HEK293T ELG1-luciferase reporter, luminescence, 16 h | Potency, µM (top dose mostly 46 µM), usual class: activators | 330,000 tested, 1.3% active; note: nearly all actives have a fitted effect of over 60% in size
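ELG1-luciferase HEK293T cells, 2,000/well; compound pinned in; 16 hr, 37 °C, 5% CO2; ONE-Glo, 30 min RT; luminescence on CCD imager.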
SMN2 splice enh: increases expression of the SMN2 splice variant; 210,000 tested, 2.8% active; Potency, µM (series often up to 46.1 µM), most hits filed as activators; HEK293 SMN2-luciferase splicing reporter, luminescence, 30-36 h; note: nearly all actives have a fitted effect of over 55% in size
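qHTS luciferase splicing reporter: luminescence rises when SMN2 exon 7 is included in transfected HEK293 cells. Compound exposure lasted 30-36 h at 37C, with 4.5 mM final sodium butyrate as control, followed by a ONE-Glo read.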
NPC1 promoter act: activates the NPC1 promoter; Huh7 NPC1 promoter luciferase reporter, 24 h; 320,000 tested, 2.4% active; Potency, µM (top dose mostly 9.22 µM), usual class: activators; note: nearly all actives have a fitted effect of over 60% in size
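Compounds in DMSO were transferred onto Huh7 NPC1-luciferase reporter cells pre-incubated 2 h; after 24 h at 37 °C, Amplite reagent was dispensed and luminescence recorded 10 min later.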
Rab9 promoter act: Rab9 promoter activation. Huh7 Rab9 promoter-luciferase reporter, luminescence, 24 h. 320,000 tested, 2.8% active. AID 485297. Potency, µM (series often up to 9.22 µM), actives largely listed as activators; note: nearly all actives have a fitted effect of over 60% in size
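Using Huh7 cells stably transfected with Rab9 promoter–luciferase, compounds were incubated 24 h at 37 °C, 5% CO2; luciferase luminescence was read 10 min after reagent addition.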
FLuc modulator: counter-screen for miR-21 project: firefly luciferase inhibitors or activators. P08659. purified FLuc, Km substrates, luminescence inhibition. Potency, µM (top dose mostly 57.5 µM), hits mostly inhibitors. 360,000 tested, 6.9% active. AID 588342; note: nearly all actives have a fitted effect of over 55% in size
Target sequence (P08659 whole entry, looked up): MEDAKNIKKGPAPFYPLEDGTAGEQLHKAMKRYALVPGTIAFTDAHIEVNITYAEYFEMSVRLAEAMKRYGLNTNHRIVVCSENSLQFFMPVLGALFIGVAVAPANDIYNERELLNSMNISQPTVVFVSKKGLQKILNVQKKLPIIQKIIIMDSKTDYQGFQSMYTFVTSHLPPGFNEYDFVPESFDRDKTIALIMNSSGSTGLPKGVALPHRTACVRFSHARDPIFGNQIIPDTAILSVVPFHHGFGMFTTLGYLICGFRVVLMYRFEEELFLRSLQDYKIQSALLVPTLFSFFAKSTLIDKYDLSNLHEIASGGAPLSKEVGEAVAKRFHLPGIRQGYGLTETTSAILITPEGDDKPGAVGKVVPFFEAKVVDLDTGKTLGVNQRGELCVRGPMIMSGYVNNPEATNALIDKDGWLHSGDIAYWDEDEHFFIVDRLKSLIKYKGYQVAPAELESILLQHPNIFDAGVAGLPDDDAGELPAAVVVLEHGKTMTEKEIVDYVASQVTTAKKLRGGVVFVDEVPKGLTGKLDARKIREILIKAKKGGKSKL
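Purified P. pyralis luciferase (10nM final) with 10uM D-luciferin and 10uM ATP (Km levels) in 50mM Tris acetate pH 7.5, 10mM Mg acetate, 0.01% Tween-20, 0.05% BSA; qHTS 6-point titration, ~60 µM downward; luminescence read.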
A number is an active result. Rows were chosen to be rich in hits. Some 9.4% of all compounds tested hit in one or more screens of this group. Calls come from the whole dose curve; as a rule, active = well fitted curve in the direction sought with a large enough effect; inconclusive = small, poorly fitted or top-dose-only effect, or another doubt; inactive = no such curve, though single readings can be large; an effect the other way counts as inactive or inconclusive.

Results for CC(/C=C1\SC(=S)N(CCC(=O)Nc2ccc(O)cc2)C1=O)=C\c1ccccc1 ?
ELG1 DNA repair: inactive; ELG1 genotox: inactive; NPC1 promoter act: inactive; Rab9 promoter act: inactive; FLuc modulator: inactive

What do the screens show for `CCOc1ccc(-c2nnc(-c3ccccc3)o2)cc1`?
ELG1 DNA repair: inconclusive; ELG1 genotox: inconclusive; SMN2 splice enh: 0.562µM; NPC1 promoter act: 1.58µM; Rab9 promoter act: 0.708µM; FLuc modulator: 1.07µM

What do the screens show for `CCCC[n+]1ccn(C2=C([O-])c3ccccc3C(=O)/C2=N\S(=O)(=O)c2ccccc2)c1`?
ELG1 DNA repair: inconclusive; ELG1 genotox: inactive; SMN2 splice enh: inactive; NPC1 promoter act: inactive; Rab9 promoter act: inactive; FLuc modulator: inactive

Results for CC(C)(C)NC(=O)CSc1nsc(SCC(=O)NC(C)(C)C)c1C#N ?
ELG1 DNA repair: 9.2µM; ELG1 genotox: inactive; SMN2 splice enh: inactive; NPC1 promoter act: inactive; Rab9 promoter act: inactive; FLuc modulator: inactive

Results for Nc1ccccc1SCc1cn2cccnc2n1 ?
ELG1 DNA repair: inconclusive; ELG1 genotox: inconclusive; SMN2 splice enh: inconclusive; NPC1 promoter act: inactive; Rab9 promoter act: inactive; FLuc modulator: inactive

What do the screens show for `CN(C)CCN(Cc1ccccc1)S(=O)(=O)c1ccc2[nH]c(=O)ccc2c1`?
FLuc modulator: inactive

How did CC(=O)Nc1ccc(S(=O)(=O)N2CCC(C(=O)c3ccc(Cl)cc3)CC2)cc1 do in these assays?
ELG1 DNA repair: 18.3µM; ELG1 genotox: inactive; NPC1 promoter act: inactive; Rab9 promoter act: inactive; FLuc modulator: inactive

How did CS(=O)(=O)Nc1cccc(C2=NN(C(=O)c3ccco3)C(c3ccco3)C2)c1 (configuration not stated) do in these assays?
ELG1 DNA repair: inconclusive; ELG1 genotox: inactive; NPC1 promoter act: inactive; Rab9 promoter act: inactive; FLuc modulator: 16.9µM

What do the screens show for `Cc1ccnc(N=Cc2nc(-c3ccccc3Br)oc2O)c1`?
ELG1 DNA repair: inconclusive; ELG1 genotox: inactive; SMN2 splice enh: inactive; NPC1 promoter act: inactive; Rab9 promoter act: inconclusive; FLuc modulator: 5.4µM

Results for C=CCn1c(O)c(N=NC(=O)OC(C)(C)C)c2ccccc21 ?
ELG1 DNA repair: inactive; ELG1 genotox: inactive; SMN2 splice enh: inactive; NPC1 promoter act: inactive; Rab9 promoter act: inactive; FLuc modulator: 17µM

How did Cc1ccccc1NC(=O)c1ccc(Nc2c([N+](=O)[O-])cc([N+](=O)[O-])c3ccccc23)cc1 do in these assays?
ELG1 DNA repair: 18µM; ELG1 genotox: inactive; SMN2 splice enh: inactive; NPC1 promoter act: inactive; Rab9 promoter act: inactive; FLuc modulator: inactive

What do the screens show for `O=C(Nc1ccccc1O)c1csc2c1CCCC2`?
ELG1 DNA repair: inconclusive; ELG1 genotox: inconclusive; SMN2 splice enh: 16µM; NPC1 promoter act: inconclusive; Rab9 promoter act: inconclusive; FLuc modulator: 9.5µM

What do the screens show for `CCOc1ccc(NC(=O)CC2C(=O)N(c3ccc(C)cc3)C(=O)N2C2CCCCC2)cc1` (configuration not stated)?
SMN2 splice enh: inactive; FLuc modulator: inconclusive

What do the screens show for `N#C/C(=C\c1ccc(-c2ccc(C(=O)O)cc2)o1)c1nc2ccccc2[nH]1`?
ELG1 DNA repair: inconclusive; ELG1 genotox: inactive; SMN2 splice enh: inconclusive; NPC1 promoter act: 4µM; Rab9 promoter act: 2.5µM; FLuc modulator: 9.5µM

What do the screens show for `CC(C)(C)n1ncc2c(=O)n(CC(=O)NCc3ccco3)cnc21`?
ELG1 DNA repair: inconclusive; ELG1 genotox: inconclusive; SMN2 splice enh: 13µM; NPC1 promoter act: 3.2µM; Rab9 promoter act: 3.2µM; FLuc modulator: inconclusive

Results for CCCNC(=O)Cn1cnc2sc(C(=O)N3CCN(Cc4ccc5c(c4)OCO5)CC3)c(C)c2c1=O ?
ELG1 DNA repair: inconclusive; ELG1 genotox: inactive; SMN2 splice enh: inactive; NPC1 promoter act: inactive; Rab9 promoter act: inactive; FLuc modulator: inactive

Results for Cc1ccc(OCC(=O)N2N=C(c3ccc(Cl)cc3)CC2c2ccco2)c([N+](=O)[O-])n1 (configuration not stated) ?
ELG1 DNA repair: 20.6µM; ELG1 genotox: inactive; SMN2 splice enh: inactive; NPC1 promoter act: inactive; Rab9 promoter act: inactive; FLuc modulator: inactive

How did CC(N)(C(=O)O)c1ccc(P(=O)(O)O)cc1 (configuration not stated) do in these assays?
SMN2 splice enh: inactive

How did Cc1ccc(/C=N/n2c(C)nc3ccccc3c2=O)s1 do in these assays?
ELG1 DNA repair: inconclusive; ELG1 genotox: inactive; SMN2 splice enh: inconclusive; NPC1 promoter act: inconclusive; Rab9 promoter act: 3.55µM; FLuc modulator: inconclusive

Results for Cc1ccc(CNc2ccc3c(c2)ncn3C(C)(C)C)cc1 ?
ELG1 DNA repair: inconclusive; ELG1 genotox: inconclusive; SMN2 splice enh: 10µM; NPC1 promoter act: 1.8µM; Rab9 promoter act: 4µM; FLuc modulator: 9.5µM

How did CCc1cccc2c(C(=O)COC(=O)c3nn(C)c(=O)c4ccccc34)c[nH]c12 do in these assays?
ELG1 DNA repair: inconclusive; ELG1 genotox: inactive; SMN2 splice enh: inactive; NPC1 promoter act: inactive; Rab9 promoter act: inactive; FLuc modulator: 13.5µM

What do the screens show for `CC(C)(C)OC(=O)NCCCC1=CC2=CC(=O)C(C)(OC(=O)c3cnc4ccccc4n3)C(=O)C2=CO1` (configuration not stated)?
SMN2 splice enh: inactive

How did CCOC(=O)c1ccc(NC(=O)C2=C(C)C(=O)OC23CCN(C(C)C)CC3)cc1 do in these assays?
FLuc modulator: inactive

How did O=C(c1ccco1)N1CCN(C(c2cccs2)c2nnnn2C2CCCC2)CC1 (configuration not stated) do in these assays?
ELG1 DNA repair: inactive; ELG1 genotox: inactive; SMN2 splice enh: inactive; NPC1 promoter act: inactive; Rab9 promoter act: inactive; FLuc modulator: inactive

What do the screens show for `COc1ccccc1-c1cc2nc(C)c(CCC(=O)NCCc3ccc(SC)cc3)c(C)n2n1`?
SMN2 splice enh: inactive; FLuc modulator: inactive

Results for S=c1[nH]cnc2scc(-c3ccc(Cl)cc3)c12 ?
ELG1 DNA repair: 16µM; ELG1 genotox: inactive; NPC1 promoter act: inactive; Rab9 promoter act: inactive; FLuc modulator: inactive

Results for Cc1cc(C(=O)NNC(=O)c2ccc(Cl)cc2)c2ccccc2n1 ?
ELG1 DNA repair: inactive; ELG1 genotox: inactive; NPC1 promoter act: inactive; Rab9 promoter act: inactive; FLuc modulator: inactive

Results for CN(Cc1ccccc1)C(=O)c1ccc(NC(=O)Cc2cccc(NC(=O)C3CCN(C(=O)C4CCCC4)CC3)c2)cc1 ?
ELG1 DNA repair: 10.3µM; ELG1 genotox: inactive; NPC1 promoter act: inactive; Rab9 promoter act: inactive; FLuc modulator: inactive

What do the screens show for `O=C(Nc1ccc(NC(=O)C2CC2)cc1)c1cccs1`?
ELG1 DNA repair: inconclusive; ELG1 genotox: inconclusive; NPC1 promoter act: 3.5µM; Rab9 promoter act: 1.3µM; FLuc modulator: 13µM

How did COc1cc(Cl)c(C)cc1NC(=O)Cn1cc(S(=O)(=O)N2CCC(C)CC2)c2ccccc2c1=O do in these assays?
SMN2 splice enh: inactive; FLuc modulator: inactive

How did Cc1nn(-c2ccccc2)c(Cl)c1/C=N/NC(=O)c1cccc(S(=O)(=O)N2CCCC2)c1 do in these assays?
ELG1 DNA repair: 13µM; ELG1 genotox: inactive; SMN2 splice enh: inactive; NPC1 promoter act: inactive; Rab9 promoter act: inactive; FLuc modulator: inactive

What do the screens show for `O=C(NCc1cccs1)c1ccc(N2CCCCC2)nc1`?
SMN2 splice enh: inconclusive; FLuc modulator: 21µM

How did CCOc1ccc2nc(NC(=O)Cn3cnc4c3c(=O)n(C)c(=O)n4C)sc2c1 do in these assays?
ELG1 DNA repair: inactive; ELG1 genotox: inactive; SMN2 splice enh: inactive; NPC1 promoter act: inactive; Rab9 promoter act: inactive; FLuc modulator: inconclusive

How did O=C(N/N=C/c1ccc(-c2cccc(C(F)(F)F)c2)o1)c1ccccc1Br do in these assays?
ELG1 DNA repair: inconclusive; ELG1 genotox: inactive; SMN2 splice enh: inactive; NPC1 promoter act: inactive; Rab9 promoter act: inactive; FLuc modulator: 21µM

What do the screens show for `O=C(O)COc1ccc2occ(C(=O)c3ccccc3)c2c1`?
ELG1 DNA repair: inactive; ELG1 genotox: inactive; SMN2 splice enh: inactive; NPC1 promoter act: inactive; Rab9 promoter act: inactive; FLuc modulator: inconclusive

Bioassay records: PubChem BioAssay, National Center for Advancing Translational Sciences (NCATS)
